Experiment in all cases: NCI-60 one-dose screen, 48 h (100 = growth as untreated, 0 = no growth, -100 = all killed)
One test has as its system NCI-H460 lung. To be noted: 10 µM unless noted.
The next test relates to HOP-92 NSCLC. To be noted: 10 µM unless noted.
For another test, the system named is MALME-3M melanoma. The note with it: 10 µM unless noted.
For the next test, the system named is MDA-MB-231 breast. The note with it: 10 µM unless noted.
Another test relates to RXF 393 renal. The note with it: 10 µM unless noted.
Another test has as its system UACC-257 melanoma. To be noted: 10 µM unless noted.
Another test deals with HT29 colon. The note with it: 10 µM unless noted.
The next test relates to PC-3 prostate. The note with it: 10 µM unless noted.
Another test relates to SK-MEL-5 melanoma. To be noted: 10 µM unless noted.
Another test relates to UO-31 renal. To be noted: 10 µM unless noted.
For the next test, the system named is SR leukemia. The note with it: 10 µM.
A further test concerns OVCAR-4 ovarian. To be noted: 10 µM unless noted.
A further test relates to IGROV1 ovarian. To be noted: 10 µM.
Another test relates to HS 578T breast. The note with it: 10 µM unless noted.
The subject of the next test is SW-620 colon. To be noted: 10 µM unless noted.
Another test concerns HCC-2998 colon. To be noted: 10 µM unless noted.
In another test the test system is KM12 colon. To be noted: 10 µM unless noted.
The next test deals with SK-MEL-28 melanoma. To be noted: 10 µM unless noted.
The subject of another test is CCRF-CEM leukemia. The note with it: 10 µM unless noted.
The test system of a further test is BT-549 breast. To be noted: 10 µM.

The panel holds about 83,000 compounds, 20% with a hit somewhere; the sample as a whole holds those more often.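 Percent growth is the endpoint: 0 to 100 indicates growth inhibition (40 means 60% inhibition), 0 means no net growth, and negative values indicate cell death.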 A number with no mark means an inactive call. Calls of active or inactive are those of the source. The calls were made as follows: active = growth percent below 10; inactive = the rest.

As to `CCC[CH2][Sn]([CH2]CCC)([CH2]CCC)[O]C(=O)c1ccc(Cl)cc1Cl`, the growth was -78% (active) in the test on NCI-H460 lung; -84.6% (active) in the test on HOP-92 NSCLC; -76.8% (active) with MALME-3M melanoma; -88.2% (active) with MDA-MB-231 breast; -88.5% (active) in the test on RXF 393 renal; -94.8% (active) in the test with UACC-257 melanoma. The growth in the test on HT29 colon is -64.7% (active); with PC-3 prostate, -76.8% (active); with SK-MEL-5 melanoma, -96.1% (active); in the test with UO-31 renal, -86.9% (active); in the test on SR leukemia, 3.12% (active); with OVCAR-4 ovarian, -67.7% (active). Further, the growth is -68.5% (active) with IGROV1 ovarian; -38.3% (active) in the test on HS 578T breast; -71.7% (active) in the test with SW-620 colon; -90.9% (active) with HCC-2998 colon; -92.4% (active) in the test on KM12 colon.
With `N#CC(C#N)=Cc1ccc2ccccc2c1`, the growth in the test with HOP-92 NSCLC is 95.1%; with MDA-MB-231 breast, 106%; in the test on RXF 393 renal, 96.5%; in the test on UACC-257 melanoma it was 108%; with HT29 colon it was 113%; with PC-3 prostate, 95.7%. Further, the growth was 101% with SK-MEL-5 melanoma; 113% in the test with SK-MEL-28 melanoma; 93.3% in the test with CCRF-CEM leukemia; 110% in the test on OVCAR-4 ovarian; 100% in the test with BT-549 breast.
On to `CC(C)(C)[Si](C)(C)OC1[C@@H](O[Si](C)(C)C(C)(C)C)[C@@H](CNC(=O)NC(=O)CF)O[C@H]1n1cnc2c(NC(=O)Nc3ccccc3)ncnc21` (stereo not given in full), for which the growth is 4.01% (active) in the test with NCI-H460 lung; 48.5% in the test on HOP-92 NSCLC; 101% with MALME-3M melanoma; 85.9% in the test with MDA-MB-231 breast; 65.8% in the test on RXF 393 renal; 25.6% in the test on HT29 colon. The growth was 14.5% with PC-3 prostate; 93.2% in the test with SK-MEL-28 melanoma; 77.5% with UO-31 renal; 4.8% (active) with CCRF-CEM leukemia; -22.6% (active) in the test on SR leukemia; 63.8% in the test on OVCAR-4 ovarian. In addition, the growth was 72.9% in the test on IGROV1 ovarian; 29.5% with HS 578T breast; 33.8% in the test on SW-620 colon; 46.3% in the test on HCC-2998 colon; 28.5% in the test on KM12 colon.
As for `CC1([N+](=O)[O-])COP(=O)(Nc2ccc(F)cc2)OC1` (stereo not given), the growth in the test with NCI-H460 lung is 106%; in the test on HOP-92 NSCLC, 118%; with MALME-3M melanoma, 110%; with MDA-MB-231 breast, 118%; with RXF 393 renal, 100%; in the test with UACC-257 melanoma, 101%. For the same molecule, the growth is 96.5% in the test on HT29 colon; 95.5% in the test with PC-3 prostate; 98.2% in the test with SK-MEL-5 melanoma; 116% in the test with SK-MEL-28 melanoma; 73.9% with UO-31 renal; 96.3% in the test with CCRF-CEM leukemia. Moreover, the growth in the test on SR leukemia is 84.2%; with OVCAR-4 ovarian it was 113%; in the test with IGROV1 ovarian, 103%; in the test with HS 578T breast, 103%; with SW-620 colon it was 102%; in the test with HCC-2998 colon, 99.5%. The growth in the test with KM12 colon was 95.8%.
As to `COc1cc(C2CC(=O)Nc3nc(N)[se]c32)c(OC)c2c1OCO2` (stereo not given), the growth is 23.9% in the test on NCI-H460 lung; 105% in the test with HOP-92 NSCLC; 102% in the test on MALME-3M melanoma; 96.3% in the test on MDA-MB-231 breast; 116% in the test on UACC-257 melanoma; 98.5% with HT29 colon. Moreover, the growth in the test with PC-3 prostate is 51.6%; in the test on SK-MEL-28 melanoma it was 104%; with UO-31 renal, 86.8%; in the test with CCRF-CEM leukemia it was 104%; in the test on SR leukemia, 107%; in the test on OVCAR-4 ovarian, 96.3%. The growth in the test with IGROV1 ovarian is 83.6%; with HS 578T breast it was 91.2%; with BT-549 breast, 101%; with SW-620 colon it was 110%; in the test on HCC-2998 colon it was 121%; in the test on KM12 colon, 70.3%.
Consider `CC[C@]12C=CCN3CC[C@@]4(c5ccc(OC)cc5N(C)[C@H]4[C@@](O)(C(=O)OC)[C@@H]1OC(=O)CCCN1CCN(CCCC(=O)O[C@@H]4[C@]5(CC)C=CCN6CC[C@@]7(c8ccc(OC)cc8N(C)[C@H]7[C@@]4(O)C(=O)OC)[C@@H]65)CC1)[C@@H]32`, for which the growth in the test on NCI-H460 lung was -80.3% (active); in the test with HOP-92 NSCLC it was -63.3% (active); in the test with MALME-3M melanoma it was -90.7% (active); with MDA-MB-231 breast it was -89.6% (active); in the test on RXF 393 renal it was -88.5% (active); in the test with UACC-257 melanoma, -87.6% (active). Further, the growth in the test with HT29 colon is -81.3% (active); with PC-3 prostate it was -80.3% (active); with SK-MEL-5 melanoma, -95.9% (active); in the test with SK-MEL-28 melanoma it was -91.6% (active); in the test on UO-31 renal it was -88.8% (active); in the test with CCRF-CEM leukemia, -56.7% (active). Further, the growth with OVCAR-4 ovarian was -47.4% (active); with IGROV1 ovarian it was -76.6% (active); in the test with HS 578T breast, -61.7% (active); in the test on BT-549 breast, -88.3% (active); in the test with SW-620 colon, -81.9% (active); in the test on HCC-2998 colon, -86.6% (active). Besides, in the test on KM12 colon, the growth is -73.9% (active).
For the molecule `n1nc(-c2nonc2-c2nn[nH]n2)n[nH]1`, the growth was 109% in the test with NCI-H460 lung; 104% in the test with HOP-92 NSCLC; 106% in the test on MALME-3M melanoma; 105% with MDA-MB-231 breast; 93.7% with RXF 393 renal; 100% in the test on UACC-257 melanoma. Besides, the growth is 107% with HT29 colon; 102% in the test on PC-3 prostate; 104% in the test on SK-MEL-5 melanoma; 106% in the test on SK-MEL-28 melanoma; 92.5% in the test on UO-31 renal; 92.5% with SR leukemia. Also, the growth in the test with OVCAR-4 ovarian is 102%; in the test with IGROV1 ovarian, 118%; in the test on BT-549 breast it was 103%; with SW-620 colon, 107%; with HCC-2998 colon, 106%; with KM12 colon it was 118%.
As to `CCN1CC2(CN(CC)C1=S)C(=O)NC(=O)NC2=O`, the growth in the test on NCI-H460 lung was 100%; in the test on HOP-92 NSCLC, 53.9%; in the test with MALME-3M melanoma it was 103%; in the test on MDA-MB-231 breast, 110%; in the test on RXF 393 renal, 116%; in the test with UACC-257 melanoma, 94.7%. In addition, the growth is 90.3% in the test on HT29 colon; 85.7% in the test with PC-3 prostate; 106% with SK-MEL-5 melanoma; 105% with SK-MEL-28 melanoma; 99.4% in the test with UO-31 renal; 101% with CCRF-CEM leukemia. The growth with SR leukemia was 114%; in the test on OVCAR-4 ovarian, 93.3%; with IGROV1 ovarian, 103%; in the test on HS 578T breast it was 104%; with BT-549 breast, 91.4%; in the test on SW-620 colon it was 97.4%. The results for the growth in the test on HCC-2998 colon and in the test on KM12 colon were 99.7% and 94.1%, respectively.
Consider `CC12CC[C@H](O)C=C1/C(=N/O)CC1C2CCC2(C)C1CC[C@@H]2O` (stereo not given in full), for which the growth is 80.3% with MALME-3M melanoma; 108% in the test on MDA-MB-231 breast; 104% in the test with RXF 393 renal; 111% with UACC-257 melanoma; 98% in the test on HT29 colon; 103% in the test on SK-MEL-5 melanoma. In addition, the growth with SK-MEL-28 melanoma was 103%; in the test on UO-31 renal, 66.2%; with IGROV1 ovarian, 94.4%; in the test on BT-549 breast, 85%; with HCC-2998 colon it was 99.3%.

The record behind these values is PubChem BioAssay (NCI).
